Shiga inhibitor = blocks Shiga toxin action in Vero cells; Vero cells, Shiga toxin protein synthesis inhibition reporter; inhibition, % at 38.7 µM; 290,000 compounds, 9.2% hits; AID 2315; in the data active = inhibition mostly above about 28%, no sharp cut-off; inactive = mostly below about 43%; note: 0% is about no effect
CHX counter = counter-screen hit for Shiga toxin inhibitors, cycloheximide; cell reporter, cycloheximide protein synthesis inhibition counterscreen; 300,000 compounds, 12% hits; max response, %; AID 2314; in the data active = max response mostly above about 13%, no sharp cut-off; inactive = mostly below about 14%; note: read at 38.3 µM for the half of the compounds with a filed dose; 0% is about no effect
Giardia FBPA inh = blocks Giardia fructose-bisphosphate aldolase activity; A8B2U2; purified Giardia FBPA; Potency, µM (titrated, usually from 59.6 µM), for the others: top-dose activity, negative = inhibition, hits mostly inhibitors; 290,000 compounds, 0.71% hits; AID 2451; note: potency is the fitted concentration of half-maximal effect; % is set by controls: 0 for no effect and ±100 for the full control effect; nearly all actives have a fitted effect of over 55% in size
Target sequence (A8B2U2 whole entry, looked up): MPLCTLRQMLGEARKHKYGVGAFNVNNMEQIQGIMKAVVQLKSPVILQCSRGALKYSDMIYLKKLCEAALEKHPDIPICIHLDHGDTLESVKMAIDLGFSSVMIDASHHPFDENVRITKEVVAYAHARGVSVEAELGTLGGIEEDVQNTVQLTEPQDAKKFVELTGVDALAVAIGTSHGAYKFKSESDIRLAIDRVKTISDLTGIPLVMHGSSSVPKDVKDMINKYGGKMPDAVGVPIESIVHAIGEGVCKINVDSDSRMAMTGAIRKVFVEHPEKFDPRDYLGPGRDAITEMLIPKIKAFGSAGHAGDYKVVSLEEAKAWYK
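Giardia FBPA (40 nM reagent) was preincubated 10 min at RT with compound (up to 57.5 uM final), then substrate plus GAPDH/TPI/NAD/arsenate coupling system with diaphorase/resazurin was added; resorufin fluorescence (525/598 nm) was read after 20 min.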
Pf growth 96h = inhibits malaria parasite growth, 96 h; P. falciparum luciferase reporter growth, 96 h; Potency, µM (doses to about 28.7 µM), inactives show top-dose activity change, negative = inhibition, actives largely listed as inhibitors; 320,000 compounds, 6.9% hits; note: potency is the fitted concentration of half-maximal effect; % is set by controls: 0 for no effect and ±100 for the full control effect
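Erythrocytes infected with luciferase-expressing P. falciparum were dispensed at 2% hematocrit and 0.05% parasitemia (final), then incubated with compounds 96 hours at 37 C in 5% CO2. Luminescence after detection reagent addition reported growth.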
NS1 function inh = influenza NS1 inhibition. 270,000 compounds, 0.4% hits. Potency, µM (highest dose often 46.1 µM), without a hit: at the highest dose activity, positive = more growth; calls by dose curve; note: potency is the fitted concentration of half-maximal effect; actives are rising curves; nearly all actives have a fitted effect of over 50% in size
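A cell-based growth assay was used: compounds that relieve NS1-induced slow growth of budding yeast raise OD600. Assay medium was yeast nitrogen base with ammonium sulphate and -URA supplement, pH 6.0, with 2% galactose.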
Pf growth 48h = inhibits P. falciparum growth in the first generation, 48 h; P. falciparum luciferase growth in erythrocytes, 48 h; Potency, µM (doses to about 28.7 µM), without a hit: at the top dose activity change, negative = inhibition, hits mostly inhibitors; 310,000 compounds, 5.9% hits; AID 504832; note: potency is the fitted concentration of half-maximal effect; % is set by controls: 0 for no effect and ±100 for the full control effect
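Luciferase-expressing parasites in RBCs, 2% Hct / 0.1% parasitemia final; RPMI 1640 + 0.5% Albumax; 37 C, 5% CO2, one generation; luminescence read-out, lower signal = inhibition.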
Active calls of the source: *; u = inconclusive; x = not tested or not shown; [ ] = another dose, or the depositor's remark. Compounds with a hit are over-represented: about 21% of the library has one in this group of screens. Unless noted, calls come from the whole dose curve; as a rule, active = well fitted curve in the direction sought with a large enough effect; inconclusive = small, poorly fitted or top-dose-only effect, or another doubt; inactive = no such curve, though single readings can be large; an effect the other way counts as inactive or inconclusive.

SMILES	Shiga inhibitor	CHX counter	Giardia FBPA inh	Pf growth 96h	NS1 function inh	Pf growth 48h
c1ccc(OCc2nc(-c3ccccc3)no2)cc1	100*	58*	0%	x	-5%	141%
Cc1ccc(NC(=O)C2CCCN2C(=O)OCc2ccccc2)c(O)c1 (stereo unspecified)	-4	-4	-3%	5.2µM*	10%	u
Cc1nc(NC(=S)NC(=O)c2ccccc2)sc1C(=O)N(C)C	34	22*	u	44%	-16%	x
COc1ccc(C)cc1N(C(=O)COc1ccccc1)c1nc2ccccc2s1	15	2	0%	u	-5%	10µM*
Cc1ccc(C)c(NC(=O)CCC(=O)NN=C2CCCC2)c1	-4	-3	x	-14%	8%	4%
Cc1cc(C)n(CC(=O)N/N=C/c2cccs2)n1	79*	40*	-4%	6%	24%	-15%
CC(C)(C)OC(=O)N1CCC[C@H]1c1nnc(SC/C=C/c2ccccc2)o1	29	3	-10%	u	-41%	10µM*
COc1cc2cc(CCCOC(=O)c3ccc(F)cc3)oc(=O)c2cc1OC	x	x	x	u	x	-16%
O=C(Nc1ccc2c(c1)OCO2)N1CCCC1	55*	9	-2%	24%	x	-4%[5.75 µM]
CCOc1cc(/C=N/NC(=O)c2nnn(-c3nonc3N)c2C)ccc1OCc1cccc(F)c1	-3	3	x	10%	6%	-3%
COc1ccc(C2Oc3cc(OC)cc(OC)c3CC2O)cc1 (stereo unspecified)	x	x	-11%	x	x	x
Oc1ccc(C(c2nnnn2C2CCCC2)N2CCc3ccccc3C2)cc1 (stereo unspecified)	-20	0	-11%	x	4%	u
COc1ccc(OCC(=O)N/N=C/c2cccn2-c2cccc(C(=O)O)c2)cc1	x	x	x	11%	x	33%
Cc1ccc(C(=O)Nc2ccc3c(c2)OCO3)cc1S(=O)(=O)N1CCOCC1	107*	29*	x	u	1%	-24%
Cc1cc(NC(=O)CSc2nnc(CNC(=O)c3ccccc3)o2)no1	-7	5	x	-5%	2%	150%
COc1ccc(-c2nn(-c3ccccc3)cc2/C=N/NC(=O)c2ccc3c(c2)OCO3)cc1	59	14	0%	u	5%	u
O=C1N=C(N2CCOCC2)S/C1=C1\C(=O)N(Cc2ccccc2)c2ccccc21	24	15	3%	u	4%	15%
C=CC(=O)N(CCC)C(c1ccccc1)c1ccccc1OC (stereo unspecified)	x	x	x	u	x	13µM*
CCCCOc1ccc(C(=O)N/C(=C/c2cccc([N+](=O)[O-])c2)C(=O)O)cc1	-4	4	29%	19%	-6%	0%
CN(CC(=O)Nc1ccccc1Cl)C(=O)C1CSC2(C)CCC(=O)N12 (stereo unspecified)	x	x	x	-3%	x	-4%
COc1ccc(CN2C(=O)CS(=O)CC2=O)cc1OC	-5	8	11%	57%	20%	5%
Cc1c(OC(C)C(=O)O)ccc2c3c(c(=O)oc12)CCCC3 (stereo unspecified)	-11	-3	1%	10µM*	9%	-1%
COc1ccc(S(=O)(=O)N(CC(=O)NCc2ccncc2)Cc2ccccc2)cc1	-4	-3	0%	5.2µM*	-4%	u
COc1ccc(C(=O)Nc2cc(C)on2)c(OC)c1	41*	38*	-4%	85%	-30%	122%
O=C(C[n+]1ccsc1)c1ccccc1	13	7	7%	2%	17%	-7%
SMILES	Shiga inhibitor	CHX counter	Giardia FBPA inh	Pf growth 96h	NS1 function inh	Pf growth 48h
Cc1ccc([N+](=O)[O-])cc1N=C(c1cccc(Br)c1)N1CCOCC1	-6	-2	6%	13µM*	-5%	u
CC(Oc1ccc(-c2ccccc2)c(F)c1)c1ccn(S(=O)(=O)c2ccc(Br)cc2)n1 (stereo unspecified)	23	-2	1%	10µM*	17%	u
CCc1ccc(S(=O)(=O)N2CCCC(N3CCN(c4ccc(OC)cc4)CC3)C2)cc1 (stereo unspecified)	-6	-6	x	14%	-6%	u
N#Cc1ccccc1Cn1c(=O)n(CCC(=O)NCc2ccco2)c(=O)c2ccccc21	-13	-5	-2%	u	0%	-23%
Cc1ccc(N(CN2C(=O)c3ccccc3C2=O)C(=O)c2ccc([N+](=O)[O-])cc2[N+](=O)[O-])cc1	-7	-2	-8%	3.7µM*	20%	20%
CCCCOc1ccc(C(=O)Nc2ccc(N3CCN(C(C)=O)CC3)cc2)cc1	-22	-5	0%	53%	-26%	x
Cc1noc(C)c1C(=O)N1CCC2(CC1)CN(c1ncccn1)C2	x	x	0%	x	x	x
CC(=O)c1sc(N/N=C\c2cccc(Br)c2)nc1C	85*	67*	-11%	-65%	-24%	-67%
COC(=O)c1ccc(CNC(=O)CCNC(=O)c2ccco2)cc1	x	x	x	9%	x	28%
CC(=O)c1ccc(N=C2C(=O)Nc3ccccc32)cc1	6	2	-10%	0%	11%	2%
COc1cnc(-c2ccccn2)nc1N(C)c1ccccc1	66*	48*	-1%	0.93µM*	-64%	0.93µM*
CC(C)(C)NS(=O)(=O)c1ccc(CCC(=O)Nc2cc(Cl)ccc2Oc2ccccc2)cc1	-6	12	-9%	x	27%	4.1µM*
O=C(O)c1cc2ccccc2c2cc(Br)ccc12	7	-5	24%	43%	-44%	u
Cc1cccc2c1c1ccc3c(c1n2C)C(=O)C=CC3=O	6	2	u	u	21%	12µM*
Cc1ccc(S(=O)(=O)CCC(=O)OCC(=O)N(Cc2ccccc2)C(C)C)cc1	x	x	x	25%	x	-1%
COc1ccc(CCC(=O)N/N=C\c2cccs2)cc1	-3	21	-8%	56%	x	9.3µM*
CCOC(=O)Nc1ccc2c(c1)N(C(=O)CN(CC)CC)c1ccccc1CC2	-5	-3	u	u	3%	u
COc1ccc(-c2cn3cc(C(=O)NN)ccc3n2)cc1	42*	24*	-12%	4.7µM*	15%	187%

Compound activity (PubChem BioAssay)
